Source: PubChem BioAssay (National Center for Advancing Translational Sciences (NCATS))
Compounds with a hit are over-represented: about 1.3% of the library has one in this group of screens.
IL-2 act = qHTS of IL-2 Activators; activation, % (series mostly up to about 46 µM); 360,000 compounds, 0.065% hits; IL-2 activation reporter assay, cell-based qHTS; stimulated with anti-CD3/CD4/CD28 beads; in transgenic mouse T cells; in the data active = activation above about 50%; inconclusive = mostly about 30% to 49%
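Unstimulated transgenic mouse T cells, 750 per well, received compound and, after 60 minutes, anti-CD3/anti-CD4 bead plus anti-CD28 stimulation. EGFP and DsRed were quantified after 18 hours.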
BRCA1 expr up = qHTS Assay to Identify Small Molecule Activators of BRCA1 Expression | MCF7-BRCA1-FFLuc reporter, luminescence, 48 h; response scale: scaled: vehicle 0%, 10 µM genistein 100% | Potency, µM (highest dose often 46.1 µM), actives largely listed as activators | 380,000 compounds, 1.1% hits | AID 624202, 2012; also: nearly all actives have a fitted effect of over 80% in size
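Luminescence from a BRCA1-driven firefly luciferase in MCF7 cells was the read-out, taken 15 min after substrate addition following 48 h compound exposure at 37 °C. Data were normalized to a 10 microM genistein control and DMSO vehicle.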
TCR activator = Activators of T cell receptors: qHTS campaign; Potency, µM (highest dose often 9.22 µM), hits mostly activators; primary human leukocytes, anti-CD3, IL-2 HTRF, 48 h; 330,000 tested, under 10 active
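Primary human leukocytes receive a-CD3 beads and test compound and are incubated 48 hr. Secreted IL-2 is then assayed by HTRF, measuring 665nm acceptor emission after 320nm excitation of the europium donor.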
Mito fusion yeast = qHTS Assay for Small Molecule Inhibitors of Mitochondrial Division or Activators of Mitochondrial Fusion; S. cerevisiae fusion-defective mutant growth rescue, CellTiterGlo 48 h; Potency, µM (doses to about 46.1 µM), most hits filed as activators; 320,000 compounds, 0.23% hits; also: nearly all actives have a fitted effect of over 45% in size
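Temperature-sensitive fusion-defective S. cerevisiae (e.g. fzo1-1, mgm1-5) were grown with compound in YPEG medium (3% ethanol, 3% glycerol) for 48 hours at 37C. Growth rescue was measured as viability by CellTiterGlo luminescence after 10 minutes at ambient.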
p53 reactivation = qHTS assay for re-activators of p53 using a Luc reporter; H1299 p53-A138V BP100-luciferase reporter, luminescence, 24 h; Potency, µM (series often up to 92.2 µM), usual class: activators; 320,000 compounds, 0.063% hits; AID 504706, 2011; also: nearly all actives have a fitted effect of over 45% in size
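H1299 (p53-null), stable ts p53-A138V + BP100-Luc; 1000 cells/well, Opti-MEM/10% FBS; cpd 4 pt, 1:5; 24 h, 37 deg C, 5% CO2; detection reagent 10 min RT; luminescence.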
Hits are given with their value; n = inactive; u = inconclusive; x = not tested or not shown; ! = a repeat was not active. Unless noted, calls follow the shape of the dose curve; as a rule, active = well fitted curve in the direction sought with a large enough effect; inconclusive = small, poorly fitted or top-dose-only effect, or another doubt; inactive = no such curve, though single readings can be large; an effect the other way counts as inactive or inconclusive.

SMILES	IL-2 act	BRCA1 expr up	TCR activator	Mito fusion yeast	p53 reactivation
CCCN(CCC)C(=O)Cn1c(=O)n(-c2ccc(C)cc2)c(=O)c2ccc(C(=O)NCc3ccccc3Cl)cc21	x	n	x	x	x
COc1cccc(NC(=O)Nc2cc(C(=O)O)ccc2C)c1	n	n	n	n	n
CN(C)c1ccc(/C=C/c2ccnc3ccc(-c4ccccc4)cc23)cc1	x	n	x	x	x
c1ccc(OCc2nc(-c3ccccc3)no2)cc1	n	n	n	n	u
O=C(N/N=C/c1ccncc1)c1cccs1	n	13µM	n	n	n
O=C(NNC(=O)c1cccc2ccccc12)c1ccc(Cl)cc1Cl	n	12.6µM	n	x	x
CSCC(=O)N1CCCC(CO)(Cc2ccccc2C)C1 (stereo not given)	n	n	n	22µM	n
Cc1ccc(CSc2ncn(-c3ccccc3)n2)cc1	n	11.2µM	n	n	n
O=C(Nc1ccc2c(c1)CCC2)c1cc(F)cc(F)c1	n	3.2µM	n	n	u
COc1cc2nc(N3CCCN(C)CC3)nc(NC3CCN(C)C3)c2cc1OC (stereo not given)	x	n	x	x	x
N#Cc1ccc(C(=O)N(Cc2ccco2)Cc2cccs2)cc1	x	n	x	x	x
CCCn1[nH]cc(SC)c(=O)c1=O	51	n	n	n	n
c1ccn2cc(CSC3=NCCS3)nc2c1	n	6.3µM	n	n	u
Cc1c(C(=S)Nc2ccccc2)cnn1-c1ccccc1	n	7.9µM	n	n	n
CC(C)Cc1nnc(NC(=O)C23CC4CC(CC(C4)C2)C3)s1	n	n	n	n	n
O=C(Nc1ccc2ccccc2n1)C1CCCCC1	n	2.8µM	n	n	u
O=C(Cc1ccc(Cl)cc1)Nc1ccc(Br)cn1	n	13µM	n	n	n
CNc1ccc(C=C2c3ccccc3-c3ccccc32)cc1	x	n	x	x	x
COc1cc(C=O)ccc1OCCCCOc1ccccc1[N+](=O)[O-]	n	n	n	n	n
COc1ccc(CC(=O)N(Cc2nc(-c3ccc(C)cc3)no2)C(C)C)cc1	x	n	x	x	x
O=C(c1ccc(F)cc1)c1cc2ccccc2o1	n	11µM	n	n	u
CCOc1ccc(N(CC)C(=O)Cn2cnc3sc(C)c(S(=O)(=O)N4CCN(c5ncccn5)CC4)c3c2=O)cc1	x	n	x	x	x
CC1(c2nnc(-c3ccc(Cl)cc3)o2)CC(c2cccc(Cl)c2)=NO1 (stereo not given)	n	n	n	n	n
CCCCNC(=O)N1CCN(C(c2ccccc2)c2ccccc2)CC1	n	n	n	18µM	n
COc1cc(Cl)c(NC(=O)CN(C)S(=O)(=O)c2ccc3c(c2)CCCC(=O)N3)c(OC)c1	x	n	x	x	x
SMILES	IL-2 act	BRCA1 expr up	TCR activator	Mito fusion yeast	p53 reactivation
CC(C)C(=O)Nc1ccc(-c2csc(-c3ccccc3)n2)cc1	n	5µM	x	n	n
COc1ccccc1NC(=O)C(=O)/C=C(\O)c1ccccc1	n	2.8µM	n	n	n
C=C1NN(CC#N)C(=O)N1c1ccc(OCc2ccccc2)cc1	x	10µM	x	x	x
COc1ccccc1CNc1cc(C)nc2nc(-c3ccc(C)cc3)nn12	x	n	x	x	x
Cc1ccc2[nH]c(=O)c(CN(Cc3ccccc3)Cc3nnnn3Cc3ccco3)cc2c1	x	n	x	x	x
COc1cccc(C=NN2CCCCCC2)c1OC	n	11µM	n	x	x
Cc1nc(Nc2ccccc2)sc1C(=O)Nc1ccccc1	n	6.31µM	n	n	n
CCCC(=O)N=C1SC2CS(=O)(=O)CC2N1c1ccc(-c2nc3ccc(C)cc3s2)cc1 (stereo not given)	n	16µM	n	n	u
CCCc1ccc(-c2ccc(/C=C/C(=O)O)cc2)nc1	n	u	n	u	n
COCC(=O)N/N=C\c1ccccc1OC/C=C/c1ccccc1	n	n	n	n	n
Fc1ccc(/C=N/NC2=Nc3cccc4cccc2c34)cc1	119.0	n	n	n	n
O=C1CCCN1CCC(=O)N1CCCC(CO)(Cc2ccccc2)C1 (stereo not given)	n	n	n	n	28µM
Cc1ccc(OCC(=O)Nc2ccc3c(c2)OC(F)(F)O3)c([N+](=O)[O-])n1	n	n	n	n	n
Cc1cc(C(=O)COC(=O)c2cc(Cl)ccc2N)c(C)n1Cc1ccco1	n	2.8µM	n	n	u
NC(=O)c1ccccc1NC(=O)CCc1ccccc1	n	11µM	x	n	u
CCC(Cc1ccccc1)NC(=O)c1csc2c1CCCCC2 (stereo not given)	x	n	x	x	x
Cc1c(CCC(=O)O)c(=O)oc2c(C)c3occ(-c4ccc(Cl)cc4)c3cc12	n	n	n	n	n
COc1ccc(CSc2nnc(C)s2)cc1F	n	4.5µM	n	n	u
O=C1CC(c2ccc3c(c2)OCCO3)Oc2ccccc21 (stereo not given)	n	11µM	n	n	u
Cc1cccc2c(/C=C/c3ccc(N(C)C)cc3)ccnc12	x	n	x	x	x
Cc1ccc(NC(=O)NC2CCCCC2)cc1Cl	n	5µM	n	n	x
CCN(CC)C(=O)c1cc2c(=O)c3cc(Cl)ccc3oc2nc1C	n	u	n	n	n
CCOc1ccc(N(CC(=O)Nc2cc(C)cc(C)c2)S(C)(=O)=O)cc1	n	13µM	n	n	u
Cc1nnc(-c2ccccc2)o1	n	n	n	n	n
CCC(=O)NC(c1ccc(C)cc1)c1cc([N+](=O)[O-])c2cccnc2c1O (stereo not given)	147	n	n	n	u
SMILES	IL-2 act	BRCA1 expr up	TCR activator	Mito fusion yeast	p53 reactivation
CCOc1ccc(N(CC(=O)Nc2ccc(C)cc2C)S(C)(=O)=O)cc1	n	n	n	n	u
Cc1cc(C(=O)Nc2nc(-c3ccccn3)cs2)ccc1[N+](=O)[O-]	n	n	n	n	n
O=C(C[n+]1cccc(Cl)c1)c1ccc(O)c(O)c1	x	n	x	x	x
CCc1nc(SCc2ccc(OC)cc2)n[nH]1	n	11µM	n	n	u
CS(=O)(=O)N1CCN(c2ccc(NC(=O)c3cccnc3Cl)cc2)CC1	n	n	n	n	n
CC(=O)Nc1sc2c(c1C#N)CCCC2	n	n	n	n	x
Cc1nn(-c2ccccc2)cc1C(=S)Nc1ccccc1	n	7.9µM	n	n	u
CCc1ccc(CNc2ccc3c(c2)ncn3CC)cc1	n	6.31µM	n	n	u
CCc1ccc(/C=N/N2CCN(c3ccccn3)CC2)cc1	n	12.6µM	n	n	n
CN(C)c1ccc(/C=C2\C=Nc3ccccc32)cc1	x	n	x	x	x
O/N=C(/C[n+]1csc2ccccc21)c1ccccc1	x	n	x	x	x
Cc1cc(=O)[nH]c2n[nH]c(-c3ccccc3)c12	n	11µM	n	n	u
CCCc1nnc(NC(=O)c2cccc(OC)c2)s1	n	7.1µM	n	n	n
O=C(NCCC1CCCC1)c1cccs1	n	11.2µM	n	n	x
O=C(COc1ccccc1Cl)Nc1ccc2c(c1)OCCO2	n	n	n	n	n
